# Test results taken from PubChem BioAssay (NCATS).
# Inconclusive results are not listed. Where a call stands in place of a potency, no number is given. Activity calls are given as the source filed them. Calls follow the shape of the full dose curve.
# How the values were obtained:
# [1] = Primary qHTS for Huh7 cytotoxicity: counterscreen for inhibitors of MERS-S pseudotyped particle cell entry (AID 1479147); details: outcome: dose series up to 57.1 µM unless noted
# [2] = Primary qHTS for inhibitors of MERS-S pseudo-typed particle cell entry (AID 1479149); details: outcome: dose series up to 57.1 µM unless noted; also: nearly all actives have a fitted effect of over 60% in size
# [3] = Cytotoxicity counterscreen for inhibitors of SARS-CoV-2 cell entry (AID 1645845); details: outcome: dose series up to 57.1 µM unless noted; also: nearly all actives have a fitted effect of over 50% in size; also: potency is read from the fitted curve at half-maximal effect
# How it was run: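 Counterscreen run in the same HEK293-ACE2 line as the pseudotyped-particle entry assay, without particles. Viability after 48 h at 37 C was read as ATP luminescence, scaled between cell-containing and cell-free wells.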
# [4] = Primary qHTS to identify inhibitors of SARS-CoV-2 cell entry (AID 1645846); details: SARS-CoV-2 pseudovirus cell entry assay, luminescence; activity change, negative = inhibition: at 57.1 µM (top of the series) unless noted; also: nearly all actives have a fitted effect of over 45% in size; also: potency is read from the fitted curve at half-maximal effect
# How it was run: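 Using luciferase-reporting pseudoviruses carrying Wuhan-Hu-1 spike, the screen tracks entry into stably ACE2-expressing cells over 48 hr. Activity is expressed relative to spike particles versus particles lacking any fusion protein.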
# [5] = Primary qHTS for Vero E6 cytotoxicity: counterscreen for inhibitors of SARS-S pseudo-typed particle cell entry (AID 1479150); details: outcome: dose series up to 57.1 µM unless noted
# [6] = Confirmatory qHTS for VERO E6 Cytotoxicity Assay: Counterscreen for SARS-CoV-2 CPE Assay (AID 1508605); also: nearly all actives have a fitted effect of over 60% in size
# [7] = VSVG counterscreen qHTS to identify inhibitors of SARS-CoV-2 cell entry (AID 1645847); also: potency is read from the fitted curve at half-maximal effect; nearly all actives have a fitted effect of over 65% in size
# How it was run: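 Entry of VSV-G pseudotyped particles into human ACE2-expressing HEK293 cells was measured by luciferase luminescence 48 h after infection, with compound added 1 h beforehand.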
# [8] = Confirmatory qHTS to identify inhibitors of SARS-CoV-2 cell entry (AID 1645844); also: potency is read from the fitted curve at half-maximal effect; nearly all actives have a fitted effect of over 45% in size
# How it was run: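 HEK293-ACE2, overnight seeding; cpd 1 h, 37C/5% CO2; + SARS-CoV-2-S MLV PP (Wuhan-Hu-1, ΔC19); 48 h; Bright-Glo luminescence. Data normalised to S PP and bald PP wells.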
smiles,measurement,setting,value
CN[C@@H]1[C@@H](O[C@H]2O[C@H](CO)[C@@H](N)[C@H](O)[C@H]2O)O[C@H]2C[C@@H](N)[C@H](O[C@H]3[C@H](O)[C@@H](O)[C@H](N)C[C@@H]3N)O[C@@H]2[C@@H]1O,Potency,[1],inactive
same,Potency,[2],inactive
same,Potency,[3],inactive
same,"activity change, negative = inhibition",[4],-26.5%
CC(C)C[C@H]1C(=O)O[C@H](Cc2ccc(N3CCOCC3)cc2)C(=O)N(C)[C@@H](CC(C)C)C(=O)O[C@H](C)C(=O)N(C)[C@@H](CC(C)C)C(=O)O[C@H](Cc2ccc(N3CCOCC3)cc2)C(=O)N(C)[C@@H](CC(C)C)C(=O)O[C@H](C)C(=O)N1C,Potency,[1],inactive
same,Potency,[5],inactive
same,Potency,[6],inactive
same,Potency,[3],inactive
Cc1cncc(CN2CCC(=C3c4ccc(Cl)cc4CCc4cccnc43)CC2)c1,Potency,[1],inactive
same,Potency,[5],inactive
same,Potency,[3],inactive
same,Potency,[4],12.6 µM (active)
same,Potency,[7],27.1 µM (active)
CC[C@@H](C(=O)[C@@H](C)[C@@H](O)[C@H](C)CCc1ccc(C)c(O)c1C(=O)O)[C@H]1O[C@](CC)([C@H]2CC[C@](O)(CC)[C@H](C)O2)C[C@@H]1C,Potency,[1],inactive
same,Potency,[5],inactive
same,Potency,[3],8.91 µM (active)
same,Potency,[4],5.01 µM (active)
COC(=O)C1=C(C#N)NC(C)=C(C(=O)OC(C)C)C1c1cccc([N+](=O)[O-])c1 (stereo not drawn),Potency,[1],inactive
same,Potency,[5],inactive
same,Potency,[3],inactive
CC(C)[C@H]1C(=O)N[C@@H](CCCN=C(N)N)C(=O)NCC(=O)N[C@@H](CC(=O)O)C(=O)N[C@H](Cc2ccccc2)C(=O)N1C,Potency,[1],inactive
same,Potency,[5],inactive
same,Potency,[3],inactive
COc1cc2c(cc1OC)[C@H]1C[C@@H](OC(=O)[C@@H](N)C(C)C)[C@H](CC(C)C)CN1CC2,Potency,[1],inactive
same,Potency,[5],inactive
same,Potency,[3],inactive
CC[C@@H]1/C=C(\C)C[C@H](C)C[C@H](OC)[C@H]2O[C@@](O)(C(=O)C(=O)N3CCCC[C@H]3C(=O)O[C@H](/C(C)=C/[C@@H]3CC[C@H](Cl)[C@H](OC)C3)[C@H](C)[C@@H](O)CC1=O)[C@H](C)C[C@@H]2OC,Potency,[1],inactive
same,Potency,[5],inactive
same,Potency,[3],inactive
CCC1OC(=O)[C@H](C)C(=O)[C@H](C)[C@@H](OC2O[C@H](C)C[C@H](N(C)C)[C@H]2O)[C@](C)(OC)C[C@@H](C)C(=O)[C@@H](C)[C@@H]2N(CCCCn3cnc(-c4cccnc4)c3)C(=O)O[C@]12C (stereo partly drawn),Potency,[1],inactive
same,Potency,[5],inactive
same,Potency,[3],inactive
Cc1cnc(C(=O)N[C@H]2CCCCC/C=C\[C@H]3C[C@@]3(C(=O)NS(=O)(=O)C3CC3)NC(=O)[C@@H]3C[C@@H](Oc4nc5ccccc5c5ccccc45)CN3C2=O)cn1,Potency,[1],inactive
same,Potency,[5],inactive
same,Potency,[3],inactive
CC(C)(C)NCC(O)COc1ccccc1C1CCCC1 (stereo not drawn),Potency,[1],inactive
same,Potency,[5],inactive
same,Potency,[3],inactive
same,Potency,[4],10 µM (active)
same,Potency,[7],12.1 µM (active)
CCN1CCN(Cc2ccc(Nc3ncc(F)c(-c4cc(F)c5nc(C)n(C(C)C)c5c4)n3)nc2)CC1,Potency,[1],inactive
same,Potency,[5],inactive
same,Potency,[8],5.41 µM (active)
same,Potency,[4],10 µM (active)
same,Potency,[7],6.81 µM (active)
CC(=O)c1ccc2c(c1)N(CCCN1CCN(CCO)CC1)c1ccccc1S2,Potency,[1],inactive
same,Potency,[5],inactive
same,Potency,[3],inactive
same,"activity change, negative = inhibition",[4],-25.7%
OC[C@H]1NC[C@H](O)[C@@H](O)[C@@H]1O,Potency,[1],inactive
same,Potency,[5],inactive
same,Potency,[3],inactive
CC(C)C[C@H]1C(=O)N2CCC[C@H]2[C@]2(O)O[C@](NC(=O)[C@@H]3C=C4c5cccc6[nH]c(Br)c(c56)CC4N(C)C3)(C(C)C)C(=O)N12 (stereo partly drawn),Potency,[1],inactive
same,Potency,[5],inactive
same,Potency,[3],inactive
same,Potency,[4],22.4 µM (active)
CCN1CCC(=C2c3ccccc3CCc3ccccc32)C1C (stereo not drawn),Potency,[1],inactive
same,Potency,[5],inactive
same,Potency,[3],inactive
CCOC(=O)Oc1c(OC)cc(C(=O)O[C@@H]2C[C@@H]3CN4CCc5c([nH]c6cc(OC)ccc56)[C@H]4C[C@@H]3[C@H](C(=O)OC)[C@H]2OC)cc1OC,Potency,[1],inactive
same,Potency,[5],inactive
same,Potency,[3],inactive
same,Potency,[4],22.4 µM (active)
COc1c(-c2ccc3cc(NS(C)(=O)=O)ccc3c2)cc(-n2ccc(=O)[nH]c2=O)cc1C(C)(C)C,Potency,[1],inactive
same,Potency,[5],inactive
same,Potency,[3],inactive
C=CC[C@@H]1/C=C(\C)C[C@H](C)C[C@H](OC)[C@H]2O[C@@](O)(C(=O)C(=O)N3CCCC[C@H]3C(=O)O[C@H](/C(C)=C/[C@@H]3CC[C@@H](O)[C@H](OC)C3)[C@H](C)[C@@H](O)CC1=O)[C@H](C)C[C@@H]2OC,Potency,[1],inactive
same,Potency,[5],inactive
same,Potency,[3],inactive
same,Potency,[4],inactive
CC(CN(C)C)CN1c2ccccc2Sc2ccc(C(F)(F)F)cc21 (stereo not drawn),Potency,[1],inactive
same,Potency,[5],inactive
same,Potency,[6],inactive
same,Potency,[3],inactive
same,Potency,[4],12.6 µM (active)
C=Cc1c(C)c2cc3nc(cc4[nH]c(cc5nc(cc1[nH]2)C(C)=C5CCC(=O)O)c(CCC(=O)OC)c4C)[C@@]1(C)C3=CC=C(C(=O)OC)[C@@H]1C(=O)OC,Potency,[1],inactive
same,Potency,[5],inactive
same,Potency,[3],inactive
CC(=O)O[C@]1(C(C)=O)CC[C@H]2[C@@H]3C=C(C)C4=CC(=O)CC[C@@H]4[C@H]3CC[C@@]21C,Potency,[1],inactive
same,Potency,[5],inactive
same,Potency,[3],inactive
same,"activity change, negative = inhibition",[4],-20%
CC[C@@H](C)[C@H]1O[C@]2(CC[C@@H]1C)C[C@@H]1C[C@@H](C/C=C(\C)[C@@H](O[C@H]3C[C@H](OC)[C@@H](O[C@H]4C[C@H](OC)[C@@H](O)[C@H](C)O4)[C@H](C)O3)[C@@H](C)/C=C/C=C3\CO[C@@H]4[C@H](O)C(C)=C[C@@H](C(=O)O1)[C@]34O)O2,Potency,[1],inactive
same,Potency,[5],inactive
same,Potency,[3],inactive
CC(CC(c1ccccc1)c1ccccc1)NC(C)(C)C (stereo not drawn),Potency,[1],inactive
same,Potency,[5],inactive
same,Potency,[3],inactive
N#Cc1ccc2[nH]cc(CCCCN3CCN(c4ccc5oc(C(N)=O)cc5c4)CC3)c2c1,Potency,[1],inactive
same,Potency,[5],inactive
same,Potency,[6],inactive
same,Potency,[3],inactive
CNS(=O)(=O)CC1CCC(N(C)c2ncnc3[nH]ccc23)CC1 (stereo not drawn),Potency,[1],inactive
same,Potency,[5],inactive
same,Potency,[3],inactive
Cc1ccc(C2(O)CCN(CCCC(=O)c3ccc(F)cc3)CC2)cc1,Potency,[1],inactive
same,Potency,[5],inactive
same,Potency,[3],inactive
